Source: PubChem BioAssay AID686978 (National Center for Advancing Translational Sciences (NCATS), 2013)
The campaign covered roughly 420,000 compounds. About 64,000 (15%) were called active. Not shown: some 27% with an inconclusive outcome. Only a sample is shown. A number with no mark means an inactive call. The call rests on the fitted dose curve; in most records, active means well fitted inhibition curve with a large enough effect; inconclusive means small, poorly fitted or top-dose-only effect; inactive means flat fitted curve, though single readings scatter.

Assay: qHTS for Inhibitors of human tyrosyl-DNA phosphodiesterase 1 (TDP1): qHTS in cells in absence of CPT; further: nearly all actives have a fitted effect of over 55% in size
Settings: DT40 Tdp1-/- hTDP1 cells, no CPT, ATP luminescence, 48 h; activity change, negative = growth inhibition: at 46.2 µM (top of the series)
Outline: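 No-CPT arm: Tdp1-/-;hTDP1 DT40 cells (400/well) plus compounds, incubated ≥48 hr at 37 °C. Readout CellTiter-Glo luminescence.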
On the % scale 0 is the no-effect control and ±100 the full control effect; potency means the concentration at half of the fitted maximal effect.

SMILES	activity change, negative = growth inhibition [%]	Potency
COc1ccccc1/C=C1\SC(=O)N(CCC(=O)N(C)C2CCS(=O)(=O)C2)C1=O (centres undefined)	-17.3	–
CCC(=O)NC(Nc1cc(C)ccn1)(C(F)(F)F)C(F)(F)F	–	inactive
Cc1ccc(N2C(=O)c3ccccc3C2(O)c2ncc[nH]2)cc1 (centres undefined)	-4.39	–
O=C(Nc1ccccc1)C1CCN(C(=O)c2ccc(Br)cc2)CC1	-16.2	–
CC(=O)NC1CC2CCCC(C1)N2CC(=O)Nc1ccccc1 (centres undefined)	2.41	–
CCn1c(SCC(=O)NCc2ccco2)nnc1-c1ccc(N)cc1	-25.1	–
CC1(C)O[C@@H]2[C@H](O1)[C@@H](COS(=O)(=O)O)O[C@H]2n1ccc(=O)[nH]c1=O	0.812	–
COc1cc(C(=S)NC2CCCCC2)ccc1O	-18.8	–
COc1cc(C(=O)N2CCN(C/C=C/c3ccccc3)CC2)cc(OC)c1C	–	29.1 µM (active)
COc1cccc(-c2cnc(OC(C)(C)C)nc2OC(C)(C)C)c1	-27.7	–
CCOC(=O)n1c(SCC(=O)N(CC)CC)nc2ccccc21	-16.7	–
Cc1nn(C)c(Cl)c1CN1CCC(n2nccc2NC(=O)C2CCCC2)CC1	11.6	–
Cc1cccc(NC(=O)c2cccc(C(=O)Nc3cccc(C)c3C)n2)c1C	-7.12	–
O=C(O)c1ccc(-n2cccc2)cc1O	7.21	–
CCOc1ccc(C(CC(=O)O)n2cnnn2)cc1OC (centres undefined)	-2.39	–
O=C(Cn1cnc2c(oc3ccccc32)c1=O)Nc1ccc(OC(F)(F)F)cc1	-3.72	–
COC(=O)c1cc(NC(=O)CCS(=O)(=O)c2cc(Br)cc3c2N(C(=O)C2CC2)CC3)cc(C(=O)OC)c1	-14.6	–
NC(=O)c1sc2nc3c(c(-c4ccccc4)c2c1N)CCC3	–	13 µM (active)
Cc1ccnc(NC(=O)c2ccc(Cl)c([N+](=O)[O-])c2)c1	-16.4	–
COC(=O)C[C@@H]1C=C[C@@H](NC(=O)c2ccc3c(c2)OCO3)[C@@H](CO)O1	-10.5	–
COc1ccccc1-c1ccnc(-n2ncc(C(=O)NCCCN3CCOCC3)c2C)n1	-3.07	–
CCOc1ccccc1NS(=O)(=O)c1c[nH]c(C(=O)OC)c1	-29.1	–
CN1OC[C@@H]2CN(C(=O)c3cccc4ccccc34)[C@H](c3ccc(N4CCCCC4)cc3)C[C@@H]21	0.0679	–
CCOC(=O)[C@]12CCC=C1N(Cc1cccc3ccccc13)C(=O)[C@H](CC(=O)NCc1cccc(C(F)(F)F)c1)C2	–	23.1 µM (active)
CC1=CC=CN2C1=NC(=O)CC2(C)C(=O)N(CC(=O)NC1CCCC1)c1ccccc1C (centres undefined)	23.1	–
Cc1cc2c(cc1C)[n+](C)cn2CC(O)COCC1CC=CCC1 (centres undefined)	–	1.84 µM (active)

SMILES	activity change, negative = growth inhibition [%]	Potency
CC(=O)Nc1ccc(NC(=O)CS(=O)(=O)c2cn(CC(=O)N3CCCCC3)c3ccccc23)cc1	-5.42	–
CCOC(=O)c1c(-c2ccc(C)cc2)csc1/N=C(\C)C1=C(O)c2ccccc2C1=O	–	18.4 µM (active)
CCOc1ccc(-n2c(SCC(=O)NC3CCS(=O)(=O)C3)nnc2-c2cccnc2)cc1 (centres undefined)	3.46	–
CCn1c(SCC(=O)NC2CC2)nnc1-c1ccccc1OC	23.2	–
O=C(C1CC(=O)N(C2CCCC2)C1)N1CCN(c2cccc(C(F)(F)F)c2)CC1 (centres undefined)	–	11.6 µM (active)
O=c1ccc2cc(S(=O)(=O)Nc3ccccc3F)ccc2o1	-31.6	–
C[C@@H](NC(=O)c1nc[nH]c1C(=O)N1CCN(C(=O)OC(C)(C)C)CC1)c1ccccc1	-23.7	–
COc1ccc(C(C(=O)NC2CCCCC2)N(C(=O)Cc2c[nH]c3ccccc23)c2ccccc2)cc1OC (centres undefined)	–	18.4 µM (active)
O=C(NCC1CCC(C(=O)O)CC1)OCc1ccccc1 (centres undefined)	-0.127	–
O=C(CNS(=O)(=O)c1ccccc1)NCC(=O)OCc1ccccc1F	-1.4	–
O=C(NCCCN1CCOCC1)c1ccccc1NS(=O)(=O)c1ccc(Br)cc1	-9.57	–
COc1cccc(CSc2nc3nc(C)cc(C)n3n2)c1	-1.82	–
CCC(=O)Nc1ccc(C(=O)N2CCN(C(=O)c3ccco3)CC2)cc1	-8.96	–
CN(CC1CCCO1)S(=O)(=O)c1ccc(C(=O)Nc2ccc([N+](=O)[O-])cc2)cc1 (centres undefined)	–	5.8 µM (active)
COc1ccc(NC(=O)CSc2nnc(Cc3ccccc3)c(=O)n2N)cc1	-10.7	–
C/C(=N\Nc1ccccc1)c1cccs1	-19.2	–
Cc1cc([N+](=O)[O-])c(-c2ccc(/C=N/n3cnnc3)o2)cc1Cl	-24.4	–
CC1=NN(C(=O)Cc2ccc(C)cc2)C(O)(c2cccnc2)C1 (centres undefined)	-17.6	–
CCn1c2c(c(=O)n3ncc(C(=O)N4CCN(c5ccccc5)CC4)c13)CN(Cc1ccc(OC)cc1)CC2	–	16.4 µM (active)
S=c1[nH]c(-c2cccs2)cn1-c1ccccc1	-13.3	–
COc1ccccc1OCC(=O)O/N=C(\N)c1ccccn1	-2.18	–
CC1CC(C)CN(CC(=O)Nc2ccc(S(N)(=O)=O)cc2)C1 (centres undefined)	-2.41	–
CCC1Sc2ccc(S(=O)(=O)CCC(=O)NCc3cccs3)cc2NC1=O (centres undefined)	–	14.6 µM (active)
Cc1ccc(S(=O)(=O)n2nc(OC(=O)C(C)(C)C)cc2N)cc1	-29.9	–
COc1cc(/C=N/NC(=O)CNC(=O)c2ccncc2)ccc1OC(C)=O	5.66	–
O=C(N[C@H]1C/C=C\C(c2cccc(F)c2)N(Cc2ccccc2)C(=O)C1)OCC1c2ccccc2-c2ccccc21 (some centres undefined)	–	20.6 µM (active)

SMILES	activity change, negative = growth inhibition [%]	Potency
Cn1ccnc1-c1nnn(-c2ccc(F)cc2)n1	-17.5	–
COc1ccc(C(C(=O)NCC2CCCO2)N(C(=O)Cn2nnc3ccccc32)c2ccc(NC(C)=O)cc2)cc1OC (centres undefined)	-15.5	–
O=c1[nH]c2c(c(=O)n1-c1ccccc1)CCO2	-19.7	–
CCS(=O)(=O)C1=NSC2=NC(=O)/C(=C\c3ccc(OS(=O)(=O)c4ccccc4)cc3)C(=N)N21	-23.1	–
COCCNC(=O)C1CCCN(Cc2ccccc2Cl)CC1 (centres undefined)	-3.91	–
Cc1nn(C)c(Oc2ccccc2)c1[N+](=O)[O-]	-2.02	–
O=C(Nc1cccc(S(=O)(=O)NC2=NCCC2)c1)c1ccc(F)cc1F	-20.4	–
Cc1c(C)n(Cc2ccc(Cl)cc2)c2ccc(C(=O)NCCc3ccc(S(N)(=O)=O)cc3)cc12	–	25.9 µM (active)
CN(C(=O)CN1C(=O)S/C(=C\c2ccccc2F)C1=O)C1CCS(=O)(=O)C1 (centres undefined)	-1.69	–
Cc1ccnc(NC(=O)CNC(=O)c2ccccc2)c1	5.46	–
Cc1cc2cc3n(c2nn1)N=C(Cl)CC3	–	11.6 µM (active)
O=C(NC(=O)N1CCSCC1)c1c(Cl)cccc1Cl	-12	–
COC(=O)c1cc(NC(=O)CCc2c(C)nc3c4c(C)cc(C)nc4nn3c2C)cc(C(=O)OC)c1	-21.8	–
Clc1ccc(Nc2ncnc3c2nnn3Cc2ccccc2)cc1	-17.1	–
Cc1csc(NC(=O)c2ccc(C)s2)n1	-3.86	–
CC(C)Oc1ccc(C(=O)Nc2cc(=O)n(C)c(=O)n2C)cc1	-16.5	–
CCc1ccc(OCC(=O)OCC(=O)c2c(N)n(C)c(=O)n(C)c2=O)cc1	5.34	–
Cc1cc(=O)oc2cc(OCC(=O)N3CCN(c4ccc(F)cc4)CC3)c(Cl)cc12	-7.04	–
O=C(Cc1ccccc1)Nc1cccc(C(=O)N/N=C/c2ccco2)c1	-23.6	–
CC1(C)CC(=O)C=C(NCCCN2CCCC2=O)C1	-2.96	–
COc1ccc(S(=O)(=O)N2CCSCC2)cc1	10.9	–
CC(C)N1C(=O)c2ccccc2NC(=O)C1C(=O)NCc1cccs1 (centres undefined)	9.26	–
Cc1ccccc1CNC(=O)CCC(=O)N1Cc2ccccc2Oc2ncccc21	-21.1	–
CC1CCCCN1S(=O)(=O)c1ccc(S(=O)(=O)N(CC(=O)Nc2ccccc2)Cc2cccs2)cc1 (centres undefined)	–	25.9 µM (active)
COC(=O)c1sccc1-n1cccc1C(=O)C(=O)N1CCCCC1	-10.5	–
COc1ccc(-c2cc3ccc(OCc4nn[nH]n4)cc3oc2=O)cc1	6.88	–

SMILES	activity change, negative = growth inhibition [%]	Potency
Cc1cc(C(=O)OCC(=O)c2c(N)n(C)c(=O)n(C)c2=O)c(C)o1	-4.19	–
Cc1noc(C)c1S(=O)(=O)NCCc1ccc(S(N)(=O)=O)cc1	-8.65	–
Cc1cc(N)n(-c2ccc(S(=O)(=O)N3CCCC3)cc2[N+](=O)[O-])n1	0.143	–
CCn1c(=O)cc(O)c2ccccc21	-9.55	–
COc1ccc(C(=O)NCC2CCCCC2)cc1S(=O)(=O)N1CCCC1	-8.77	–
CC(C)c1ccc(/C=C/C(=O)NNC(=O)c2cccnc2)cc1	-19.6	–
COC(=O)c1sc(NC(=O)COC(=O)C2CCC2)c(C(=O)OC)c1C	-5.44	–
CN(CCO)C(=O)c1nc[nH]c1C(=O)N(C)Cc1ccccc1	-22	–
Cc1oc2c(F)c(F)c(F)c(F)c2c1S(=O)(=O)Nc1cccc(C(F)(F)F)c1	–	20.6 µM (active)
O=C1c2ccncc2C(=O)N1C1CCCCC1	3.68	–
Cc1ccc(S(=O)(=O)c2nnn3c2nc(N2CCN(c4ccccn4)CC2)c2ccccc23)cc1	0.726	–
O=C(CN1C(=O)C2C3C=CC(C3)C2C1=O)NCC1COc2ccccc2O1 (centres undefined)	2.38	–
CCCCN1CC(CO)Oc2cccc(F)c2S1(=O)=O (centres undefined)	-19.8	–
CCOC(=O)c1c(NC(=O)/C=C/c2ccc(OC)cc2)sc2c1CCC(C)C2 (centres undefined)	-5.43	–
CCOC(=O)C1=C(CN2CCc3ccccc32)NC(=O)NC1c1cc(C)ccc1C (centres undefined)	–	12.6 µM (active)
COCCNC(=O)CN(Cc1ccco1)C(=O)CCC(=O)Nc1nccs1	3.21	–
COc1ccc(-c2csc(Cc3nc(O)cs3)n2)cc1	–	14.6 µM (active)
CC(C)CCOc1ccc(C(=O)C[N+]2(C)CCOCC2)cc1	–	18.4 µM (active)
COc1ccc(-c2cc(C(=O)NC(Cc3c[nH]c4ccccc34)C(=O)O)c(C)o2)cc1OC (centres undefined)	–	29.1 µM (active)
Cc1nn(C(C)C(=O)N2CCOCC2)c(=O)c2nn(-c3ccccc3)c(C)c12 (centres undefined)	10.9	–
COc1ccc(CNC(=O)CSc2nc3ccccc3nc2Cc2ccccc2)cc1	-25.4	–
O=C(COc1ccc(S(=O)(=O)N2CCCCC2)cc1)NCc1ccccn1	–	inactive
O=C(Nc1ccc(Cl)cn1)c1ccc2c(c1)OCCO2	–	18.4 µM (active)
COC(=O)c1c(NC(=O)C2CC(C)=C(C)CC2C(=O)O)sc2c1CCCCC2 (centres undefined)	-17.4	–
COc1ccc(CCN(C)C(=O)C2CCCN(Cc3ccc(OC)c(OC)c3)C2)cc1OC (centres undefined)	-13.7	–
C/C(=N\NC(=O)c1ccoc1C)c1ccccc1O	–	11.6 µM (active)
